Among the data in PubChem BioAssay are z-score and composite z-score values, retold here.

Activity calls are given as the source filed them.

Assay [1] in a line: E. coli DRC41 culture turbidity changes, primary screen, E. coli filamentation inducer project, strain DRC41, OD650, 48 h (AID 1152).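 Note: E. coli MC1000 strain DRC41 lacking acrAB efflux pump and sulA.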 As to conditions: E. coli DRC41 (acrAB sulA), higher = more signal, called active from +8 up or from −8 down.
Assay [2] in a line: small-molecule binders of probe aLefty1, primary screen, biochemical, small-molecule microarray, 635/667 nm fluorescence (AID 1153).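 Note: score merges spot fluorescence with signal-to-noise ratio from the scanned slide images.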 As to conditions: higher = more signal.
Assay [3] is described as follows: PSAC antagonists in infected red cells, primary screen, cell-based, P. falciparum Indochina, OD700, 1 h (AID 1154). As to conditions: P. falciparum Indochina infected RBC osmotic lysis, higher = more signal, called active from +8 up or from −8 down.
Assay [4] is described as follows: PSAC antagonists in infected red cells, primary screen, cell-based, P. falciparum Indochina, OD700, 2 h (AID 1155).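 Note: lysis reports solute entry through the parasite surface anion channel PSAC; channel blockers reduce lysis of infected cells.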 As to conditions: P. falciparum Indochina infected erythrocytes, osmotic lysis OD700; higher = more signal, called active from +8 up or from −8 down.
Assay [5] is described as follows: osmotic lysis modulators in infected erythrocytes, primary screen, PSAC antagonist project, cell-based, P. falciparum Indochina, OD700, 3 h (AID 1156). As to conditions: higher = more signal, called active from +8 up or from −8 down.
Assay [6] in a line: PSAC antagonists in infected red cells, primary screen, cell-based, P. falciparum Indochina, OD700, 18 h (AID 1157). As to conditions: P. falciparum Indochina infected erythrocytes, osmotic lysis OD700, 18 h; higher = more signal, called active from +8 up or from −8 down.
Assay [7] is described as follows: modulators of S6 phosphorylation in cells, primary screen, cell-based, A549, cytoblot, luminescence, serum-stimulated (AID 1158).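 Note: serum-stimulated A549 lung adenocarcinoma cells; signal is phosphorylated S6 detected by cytoblot immunostaining with HRP secondary.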 As to conditions: A549 phospho-S6 cytoblot, 5 h, higher = more signal.
Assay [8] has as its target NADPH oxidase 2 (Homo sapiens) (UniProt P04839). In words: NOX2-dependent H2O2 signal modulators, primary screen, NOX inhibitor project, cell-based, HEK293-NOX2, PMA-stimulated, Amplex Red fluorescence (AID 1159). Note: test concentration not given here. As to conditions: 45 min, higher = more signal, called active from +8 up or from −8 down.
Assay [9] concerns the target NADPH oxidase 4 (Homo sapiens) (UniProt Q9NPH5). In words: NOX4-dependent H2O2 signal modulators, primary screen, NOX inhibitor project, cell-based, HEK293-NOX4, tetracycline-induced, Amplex Red fluorescence (AID 1160). As to conditions: 45 min, higher = more signal, called active from +8 up or from −8 down.
Assay [10] addresses NADPH oxidase 5 (Homo sapiens) (UniProt Q96PH1). In words: NOX5-dependent H2O2 signal modulators, primary screen, NOX inhibitor project, cell-based, HEK293-NOX5, Amplex Red fluorescence (AID 1161). As to conditions: HEK293-NOX5, ionomycin, 45 min, higher = more signal.

Sequence of NADPH oxidase 2 (Homo sapiens) (P04839 whole entry, looked up): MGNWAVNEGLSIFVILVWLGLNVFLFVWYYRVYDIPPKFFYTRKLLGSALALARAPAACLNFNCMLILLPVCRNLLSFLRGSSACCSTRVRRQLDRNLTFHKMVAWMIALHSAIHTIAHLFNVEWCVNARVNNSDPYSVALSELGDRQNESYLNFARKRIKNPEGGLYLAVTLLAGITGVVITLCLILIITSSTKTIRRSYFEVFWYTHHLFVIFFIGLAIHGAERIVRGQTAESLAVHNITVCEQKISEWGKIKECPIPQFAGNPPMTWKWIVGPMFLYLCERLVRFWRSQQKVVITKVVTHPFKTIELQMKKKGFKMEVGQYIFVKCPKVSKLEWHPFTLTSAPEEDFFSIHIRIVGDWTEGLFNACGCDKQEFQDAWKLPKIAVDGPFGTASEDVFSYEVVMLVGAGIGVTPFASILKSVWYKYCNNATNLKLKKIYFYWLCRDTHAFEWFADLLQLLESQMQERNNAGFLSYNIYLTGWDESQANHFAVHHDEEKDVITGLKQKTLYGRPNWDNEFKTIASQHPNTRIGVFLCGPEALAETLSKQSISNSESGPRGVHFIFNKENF
Sequence of NADPH oxidase 5 (Homo sapiens) (Q96PH1 whole entry, looked up): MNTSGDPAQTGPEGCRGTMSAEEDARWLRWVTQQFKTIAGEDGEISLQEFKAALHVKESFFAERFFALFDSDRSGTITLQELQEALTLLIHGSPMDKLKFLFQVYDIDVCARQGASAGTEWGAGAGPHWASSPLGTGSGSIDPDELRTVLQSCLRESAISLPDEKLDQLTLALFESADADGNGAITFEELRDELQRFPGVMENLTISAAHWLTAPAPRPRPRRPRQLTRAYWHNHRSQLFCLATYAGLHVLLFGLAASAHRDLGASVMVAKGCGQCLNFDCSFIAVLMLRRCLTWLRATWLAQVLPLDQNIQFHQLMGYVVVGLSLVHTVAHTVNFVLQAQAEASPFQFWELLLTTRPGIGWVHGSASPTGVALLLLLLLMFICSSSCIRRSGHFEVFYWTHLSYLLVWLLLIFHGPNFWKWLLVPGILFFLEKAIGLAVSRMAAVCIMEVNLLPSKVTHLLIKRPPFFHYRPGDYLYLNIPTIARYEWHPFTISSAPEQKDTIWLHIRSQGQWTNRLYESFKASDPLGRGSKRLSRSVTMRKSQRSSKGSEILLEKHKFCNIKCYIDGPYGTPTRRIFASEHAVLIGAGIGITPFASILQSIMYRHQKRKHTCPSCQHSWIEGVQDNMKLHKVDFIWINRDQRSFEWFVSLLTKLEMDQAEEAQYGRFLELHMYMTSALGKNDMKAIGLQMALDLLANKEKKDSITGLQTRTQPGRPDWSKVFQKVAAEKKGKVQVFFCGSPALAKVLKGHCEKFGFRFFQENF
Sequence of NADPH oxidase 4 (Homo sapiens) (Q9NPH5 whole entry, looked up): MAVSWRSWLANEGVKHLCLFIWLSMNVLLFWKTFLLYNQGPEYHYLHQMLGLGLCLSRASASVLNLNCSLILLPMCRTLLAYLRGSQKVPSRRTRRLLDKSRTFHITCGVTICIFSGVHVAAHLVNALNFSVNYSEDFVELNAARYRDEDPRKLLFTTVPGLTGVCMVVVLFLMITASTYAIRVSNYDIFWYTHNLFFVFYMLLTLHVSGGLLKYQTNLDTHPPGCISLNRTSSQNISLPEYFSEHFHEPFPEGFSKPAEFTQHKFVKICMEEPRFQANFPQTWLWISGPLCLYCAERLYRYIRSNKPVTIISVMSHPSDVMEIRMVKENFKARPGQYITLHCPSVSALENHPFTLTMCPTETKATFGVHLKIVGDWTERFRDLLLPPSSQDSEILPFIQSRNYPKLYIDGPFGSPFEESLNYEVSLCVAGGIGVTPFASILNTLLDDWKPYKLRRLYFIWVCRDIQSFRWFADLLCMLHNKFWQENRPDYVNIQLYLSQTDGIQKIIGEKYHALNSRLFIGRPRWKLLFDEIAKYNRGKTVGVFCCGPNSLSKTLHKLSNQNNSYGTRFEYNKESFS

Take `CS(=O)(=O)CCOC(=O)C1=CC(CCCO)=CC(C2CC2)N(Cc2cc3c(cc2Br)OCO3)C=C1C(=O)OCCS(C)(=O)=O` (stereo not given): the z-score in assay [1] is 0.307 (inactive); in [3], 3.83 (inactive); in assay [4], 1.02 (inactive); in assay [5] it was 0.106 (inactive); in assay [6], 0.504 (inactive); in assay [7] it was 0.404. Further, the z-score in [8] is -1.56 (inactive); in assay [9], -0.0814 (inactive); in assay [10], -1.11. In assay [2], this compound gave a composite z-score of 0.131.

Turning to `COCCOC(=O)N1C(=O)[C@@]2(c3cc(C#CC4(O)CCCCCC4)ccc31)[C@H](C(=O)Nc1nc3ccccc3s1)[C@H]1C(=O)O[C@H](c3ccccc3)[C@H](c3ccccc3)N1[C@@H]2c1ccccc1OCCO`, the z-score in assay [1] is 0.736 (inactive); in assay [3], 2.48 (inactive); in [4] it was 1.81 (inactive); in [5] it was 0.895 (inactive); in assay [6], 0.948 (inactive); in [7], 0.476. Also, the z-score was 1.85 (inactive) in [8], 0.572 (inactive) in assay [9] and 0.908 in assay [10]. Moreover, in assay [2], the composite z-score was determined as 0.282.

Consider `COC(=O)[C@]1(Cc2ccccc2)N=C(c2ccc(OCCCO)cc2)O[C@@H]1c1ccccc1N=[N+]=[N-]`, for which the z-score is -1.19 (inactive) in assay [1]; 28 (active) in assay [3]; 24.7 (active) in [4]; 0.883 (inactive) in assay [5]; 4.33 (inactive) in assay [6]; 0.483 in assay [7]. For the same compound, the values for the z-score in [8], in [9] and in [10] were -0.936 (inactive), 1.14 (inactive) and 0.0948, respectively. For the same compound, in assay [2], the composite z-score was -0.324.

On to `C#CCNCc1ccccc1`, for which the z-score is -0.131 (inactive) in [1]; 0.229 (inactive) in assay [3]; 0.876 (inactive) in [4]; -0.116 (inactive) in [5]; 0.409 (inactive) in [6]; -0.255 in assay [7]. Besides, the z-score in assay [8] is -12.1 (active); in [9], -0.493 (inactive); in [10], 0.615. In addition, the composite z-score in assay [2] was -0.235.

Turning to `CCCCN1CC=CC23O[C@@H]4C=CCCOC(=O)C4[C@H]2C(=O)N(CCCCCO)[C@@H]3C1=O` (stereo not given in full), the z-score in assay [1] is 0.4 (inactive); in [3] it was 1.47 (inactive); in [4], 0.48 (inactive); in assay [5], 2.26 (inactive); in [6] it was 0.331 (inactive); in [7], -0.0028. Further, the values for the z-score in assay [8], in [9] and in assay [10] were 1.28 (inactive), 0.0393 (inactive) and 1.46, respectively. The compound also had a composite z-score in assay [2] of -0.363.

As for `O=C1O[C@H](c2ccccc2)[C@H](c2ccccc2)N2[C@H]1[C@@H](C(=O)N1CCN(c3ncccn3)CC1)[C@]1(C(=O)Nc3ccc(C#CC4=CCCCC4)cc31)[C@H]2c1ccccc1OCCO`, the z-score in assay [1] is -0.544 (inactive); in assay [3], 1.45 (inactive); in assay [4], 0.746 (inactive); in assay [5], 0.774 (inactive); in assay [6], 1.03 (inactive); in [7] it was -0.187. Besides, the results for the z-score in [8], in assay [9] and in assay [10] were 1.46 (inactive), 0.867 (inactive) and 1.01, respectively. In [2], this compound came in with a composite z-score of 1.52.

On to `CC1CC/C=C\[C@H]2OC34C=CCN(Cc5ccccc5)C(=O)[C@H]3N(C(C)CO)C(=O)[C@@H]4C2C(=O)O1` (stereo not given in full), for which the z-score in [1] is 0.537 (inactive); in [3], 0.16 (inactive); in assay [4], 0.365 (inactive); in assay [5], 1.8 (inactive); in [6], 0.425 (inactive); in assay [7] it was -0.0395. Moreover, the z-score in [8] was 0.799 (inactive); in [9], -0.657 (inactive); in assay [10] it was 1.27. Moreover, in assay [2], the composite z-score was -0.0984.

`CC(C)N1CC=CC23O[C@@H]4C=CCOC(=O)[C@@H]4[C@H]2C(=O)N(CCCCCO)[C@@H]3C1=O` (stereo not given in full): the z-score in assay [1] was 2.79 (inactive); in assay [3], 0.641 (inactive); in assay [4], 0.0869 (inactive); in assay [5] it was 0.204 (inactive); in [6], 0.236 (inactive); in assay [7], 1.73. Moreover, the z-score in [8] is 0.865 (inactive); in assay [9], 0.225 (inactive); in [10], 1.44. This compound showed a composite z-score in assay [2] of 0.19.

As for `CN1C(=O)C2C=CC(C(O)C=Cc3ccc([N+](=O)[O-])cc3)N(Nc3ccccc3)C2C1=O` (stereo not given), the z-score is -1.84 (inactive) in assay [1]; 6.52 (inactive) in [3]; 1.48 (inactive) in assay [4]; 0.86 (inactive) in [5]; 1.32 (inactive) in assay [6]; -1.05 in [7]. The z-score in assay [8] is -1.57 (inactive); in assay [9] it was -3.82 (inactive); in assay [10] it was -2.44. The same compound returned a composite z-score in assay [2] of -0.139.

For `O=C(CS)NCCCCCNC(=O)[C@H]1C[C@H]2C(=O)NCC(=O)N2[C@H]1c1cccc(OCCO)c1`, the z-score was 1.43 (inactive) in assay [1]; 0.0198 (inactive) in assay [3]; -0.851 (inactive) in assay [4]; -4 (inactive) in assay [5]; -2.1 (inactive) in [6]; -0.61 in assay [7]. The z-score in assay [8] was 0.448 (inactive); in [9], 1.08 (inactive); in assay [10], 0.664. Also, the composite z-score in assay [2] was -0.142.

For the compound `COc1cc2c(cc1O)C(c1cccs1)N(Cc1ccc([N+](=O)[O-])o1)CC2` (stereo not given), the z-score in [1] is 1.9 (inactive); in [3] it was 25.1 (active); in assay [4], 7.24 (inactive); in assay [5], -0.39 (inactive); in assay [6] it was -0.628 (inactive); in assay [7], 1.23. Further, the figures for the z-score in assay [8], in assay [9] and in assay [10] were -4.4 (inactive), -2.58 (inactive) and -2.92, respectively. The same compound displayed a composite z-score in assay [2] of 0.0161.

With `COc1ccc([C@H]2C[C@H]3C(I)=C[C@@H]2C(=O)[C@]32CO2)cc1`, the z-score in [1] is 0.794 (inactive); in [3], 0.524 (inactive); in [4], 0.0528 (inactive); in [5], 0.255 (inactive); in assay [6] it was -0.0393 (inactive); in [7], 0.759. Moreover, the z-score in assay [8] is -0.546 (inactive); in assay [9] it was -0.298 (inactive); in assay [10] it was -0.974. In addition, the composite z-score in [2] is -0.28.

For the compound `CC(=O)n1cc(C(O)C2C=CC3C(=O)NC(=O)C3N2Nc2ccccn2)c2ccccc21` (stereo not given), the z-score was -0.734 (inactive) in [1]; 0.625 (inactive) in assay [3]; 0.827 (inactive) in [4]; -0.313 (inactive) in assay [5]; 0.679 (inactive) in [6]; -0.612 in assay [7]. Also, the figures for the z-score in assay [8], in assay [9] and in [10] were -1.68 (inactive), -2.41 (inactive) and -1.58, respectively. Further, the composite z-score in [2] was -0.101.
